Experimental data: PubChem BioAssay AID686928 (Broad Institute, 2013)
Measured potencies and affinities stand elsewhere. Active and inactive are the calls of the source. No rule for the calls is given here.

Assay: HeLa cell cytotoxicity, dose response, cytotoxicity control, 24 h, plate reader, dry powder (AID 686928)
Conditions: series mostly up to 80 µM; activity change, negative = cytotoxicity: at the top concentration

| Structure (SMILES) | activity change, negative = cytotoxicity |
| --- | --- |
| Cc1ccc2c(=O)ncn(-c3cccc(Cl)c3)c2c1 | 2.63% (inactive) |
| CCn1nnnc1/N=C/c1ccc(N2CCCCC2)cc1 | -16.1% [at 100 µM] (inactive) |
| Cn1nc(NC(=O)c2ccco2)c2cc3ccc(C(C)(C)C)cc3nc21 | -74.1% [at 100 µM] (inactive) |
| Cc1ccc2c(c1)c(=O)ncn2-c1cccc(Cl)c1 | 0.664% (inactive) |
| Cn1nc(NC(=O)c2ccco2)c2cccnc21 | 3.54% [at 100 µM] (inactive) |
| Cc1ccc2cc3c(NC(=O)c4ccc(C)o4)nn(C)c3nc2c1 | 6.38% [at 100 µM] (inactive) |
| O=C(Nc1nnc(-c2ccc3c(c2)OCCO3)o1)C1CC1 | 2.93% [at 100 µM] (inactive) |
| COc1cccc(-c2nnc(NC(=O)C3CCCCC3)o2)c1 | 1.34% [at 100 µM] (inactive) |
| O=c1ncn(-c2cc(Cl)cc(Cl)c2)c2ccccc12 | -5.54% (inactive) |
| O=C(Nc1nnc(-c2ccc3c(c2)OCCO3)o1)C1CCCC1 | 7.68% (inactive) |
| O=c1ncn(-c2cccc(Cl)c2)c2ccc(Cl)cc12 | -6.27% (inactive) |
| Cc1ccc2cc3c(NC(=O)c4cc5ccccc5o4)nn(C)c3nc2c1 | -46.2% [at 100 µM] (inactive) |
| Cc1ccc2cc3c(NC(=O)C4CCCC4)nn(C)c3nc2c1 | -8.11% (inactive) |
| CCc1ccc2cc3c(NC(=O)c4ccco4)nn(C)c3nc2c1 | -37.8% (inactive) |
| C(=N\c1nnc(-c2ccc3c(c2)OCCO3)o1)/c1ccccc1 | -8.71% [at 100 µM] (inactive) |
| O=C(Nc1nnc(-c2ccncc2)o1)C1CCC1 | 2.42% [at 100 µM] (inactive) |
| O=c1ncn(-c2cccc(Cl)c2)c2cccc(Cl)c12 | -3.27% (inactive) |
| O=c1ncn(-c2ccc(F)c(Cl)c2)c2ccccc12 | 0.53% (inactive) |
| O=C(Nc1nnc(-c2ccc3c(c2)OCCO3)o1)C1CCC1 | 5.69% [at 100 µM] (inactive) |
| Cc1cc(F)cc2nc3c(cc12)c(NC(=O)c1ccco1)nn3C | 2.47% [at 100 µM] (inactive) |
| O=c1nc(-c2ccccc2)n(-c2cccc(Cl)c2)c2ccccc12 | 0.608% (inactive) |
